# MARV entry inh – qHTS for inhibitors of binding or entry into cells for Marburg Virus; AID 540276, 2011; Marburg virus pseudotyped entry inhibition, cell reporter; Potency, µM (highest dose often 37.8 µM), inactives show at the top dose activity change, negative = inhibition, most hits filed as inhibitors; hit rate 1.8% among 300,000; calls by dose curve; tested in HEK293 cells; note: potency is the fitted concentration of half-maximal effect; % is set by controls: 0 for no effect and ±100 for the full control effect
# HCV inh – qHTS Assay for Inhibitors of Hepatitis C Virus (HCV); Potency, µM (top dose mostly 41.8 µM), for inactives: at the top dose activity change, negative = inhibition, hits mostly inhibitors; AID 651820, 2012; hit rate 3.4% among 340,000; Huh7.5.1 HCVcc-Cre infection, luciferase reporter, 44 h; active = well fitted inhibition curve with a large enough effect; inconclusive = small, poorly fitted or top-dose-only effect, or another doubt; inactive = no such curve, though single readings can be large or run the other way; note: potency is the fitted concentration of half-maximal effect; % is set by controls: 0 for no effect and ±100 for the full control effect
#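 After 44 h co-culture of compound, cells and HCVcc-Cre (~0.5 moi), substrate is added for 15 min at room temperature and luciferase measured over 15 sec. Cells were seeded at 1,000/well and pre-cultured 4 h.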
# Shiga inhibitor – A qHTS for Small Molecule Inhibitors of Shiga Toxin; inhibition, % at 38.7 µM; Vero cells, Shiga toxin protein synthesis inhibition reporter; AID 2315, 2010; hit rate 9.2% among 290,000; in the data active = inhibition mostly above about 28%, no sharp cut-off; inactive = mostly below about 43%; note: 0% is about no effect
# FMDV antiviral – High Throughput Screening for Foot and Mouth Disease Virus Antivirals | FMDV antiviral cell-based qHTS | Potency, µM (titrated, usually from 57.9 µM), inactives show at the top dose activity change, negative = inhibition, most hits filed as inhibitors | hit rate 1.2% among 410,000; calls by dose curve; tested in HEK293T cells; note: read-out not given here; potency is the fitted concentration of half-maximal effect; % is set by controls: 0 for no effect and ±100 for the full control effect; nearly all actives have a fitted effect of over 45% in size
# CHX counter – Cycloheximide Counterscreen for Small Molecule Inhibitors of Shiga Toxin; hit rate 12% among 300,000; AID 2314, 2010; cell reporter, cycloheximide protein synthesis inhibition counterscreen; max response, %; in the data active = max response mostly above about 13%, no sharp cut-off; inactive = mostly below about 14%; note: read at 38.3 µM for the half of the compounds with a filed dose; 0% is about no effect
# Lassa entry inh – qHTS for Inhibitors of binding or entry into cells for Lassa Virus; Lassa virus pseudotype entry inhibition, cell reporter; Potency, µM (highest dose often 37.9 µM), without a hit: at the highest dose activity change, negative = inhibition, most hits filed as inhibitors; hit rate 1.2% among 300,000; calls by dose curve; tested in HEK293 cells; note: potency is the fitted concentration of half-maximal effect; % is set by controls: 0 for no effect and ±100 for the full control effect; nearly all actives have a fitted effect of over 50% in size
# Active calls of the source: *; ? = inconclusive; . = not tested or not shown; [ ] = dose if it differs, or a comment. Most compounds without a hit are left out; they make up all but 13% or so of the library.
SMILES,MARV entry inh,HCV inh,Shiga inhibitor,FMDV antiviral,CHX counter,Lassa entry inh
Cc1ccccc1N1CCN(C(=S)c2ccc(-c3ccc([N+](=O)[O-])cc3)o2)CC1,?,-6%,20,-14%,-2,-6%
CCOC(=O)Nc1ccc2c(CNC(C)c3ccccc3OC)cc(=O)oc2c1 (stereo not given),?,-24%,-5,-25%,2,?
Cc1ccc(NC(=O)NCCN2CCCCC2)cc1Cl,?,-28%,1,-6%,13*,21%[46.1 µM]
O=C(/C=C/c1ccccc1)Nc1cccnc1Cl,-13%,-26%,105*,34%,42*,?
CCCCn1c(O)c(C(CC)=Nc2ccc(OC)cc2OC)c(=O)[nH]c1=O,?,?,-18,18µM*,-3,?
CCN1/C(=C\C=C2\C(=O)N(C)C(=S)N2C)Sc2ccccc21,31%[46.1 µM],-4%,63*,7%,28*,15%
CCOc1ccc(NC(=O)COc2ccc(-n3cnnn3)cc2)cc1,.,-8%,.,-3%,.,.
O=C(NCc1ccccn1)Nc1ccc(Br)cc1Cl,?,-29%,136*,38%,63*,-6%
O=C(c1ccccc1)c1cc2cc(Cl)ccc2[nH]1,25%[46.1 µM],0%,40*,26%,32*,19%[46.1 µM]
N#CCCn1c2ccccc2c2nc3ccccc3nc21,30%[46.1 µM],-11%,-7,-28%,-5,20%
Cc1ccc(NC(=O)Nc2ncccc2C)cc1,0%,10%,106*,0%,63*,?
Cc1nn(C(=O)CNC(=O)c2ccccc2)c(C)c1C,-2%,3%,47,53%,38*,-18%
Cc1cc(N/N=C/c2ccccc2Cl)nc(NCc2ccccc2)n1,?,?,24,?,28*,?
Cc1ccccc1OCCCSc1nc2ccccc2[nH]1,?,?,27*,?,19*,?
O=C(Cn1cnc([N+](=O)[O-])n1)NC1CC1,.,-2%,1,-8%,-4,.
CCOC(=O)c1ccc(N=c2sc(C(=O)OC)cc(=O)n2Cc2ccc3c(c2)OCO3)cc1,-1%,-15%,11,?,1,.
COC(=O)c1ccc(OCC(=O)N2CCCc3ccccc32)cc1,15%[46.1 µM],-12%,-3,32%,0,-10%
Cc1ccccc1OCC(=O)Nc1ccc2c(c1)Cc1ccccc1-2,4%,16%,-10,21%,18,15%
COc1ccc(CNc2nc(NCc3ccc(OC)cc3)c3[nH]cnc3n2)cc1,.,-22%,4,-19%,-4,.
NC(=O)c1oc2ccccc2c1NC(=O)c1nc2ccccc2s1,?,?,99*,34%,41*,0%
Cc1cccc(C)c1OCc1cc(C(=O)NCC2CCCCC2)no1,.,2%,-5,-7%,-3,.
O=C(CNc1cc(S(=O)(=O)N2CCOCC2)ccc1N1CCOCC1)Nc1cccc(C(F)(F)F)c1,13%[46.1 µM],8%,.,-10%,.,?
CC1C/C(=N\NC(N)=S)c2cc(Cl)ccc2S1 (stereo not given),13µM*,-19%,-12,?,-2,?
c1ccc(CSc2nnc(Cc3ccccn3)o2)cc1,3%,-1%,46,97%,25*,21%
COc1cc(Cn2c(=O)oc3ccc(C)cc32)ccc1OC(C)C,18%,1.1µM*,8,?,8,3%
SMILES,MARV entry inh,HCV inh,Shiga inhibitor,FMDV antiviral,CHX counter,Lassa entry inh
CCOC(=O)C1(Cc2ccccc2)C(=O)Nc2ccccc21 (stereo not given),5%[46.1 µM],-3%,.,-5%,.,3%[46.1 µM]
COc1ccc(C)cc1NC(=O)NNS(=O)(=O)c1ccc(NC(C)=O)cc1,18%,19%,13,-24%,-6,-26%
Cc1csc2c(N3CCN(C(=O)Nc4ccccc4)CC3)ncnc12,?,?,12,22µM*,10,-7%
O=C(Nc1ccc(O)cc1)c1cc2ccccc2c(=O)s1,?,?,113*,74%,56*,-2%
COC(=O)C1=C(c2cccc(C#N)c2)C[C@@H]2CC[C@H]1N2C(=O)NCCO,.,42%,.,-9%,.,.
COc1ccc(C(NC(=O)CNC(C)=O)C(=O)Nc2ccc(C(C)C)cc2)cc1 (stereo not given),3%,-4%,-5,-21%,-3,8%
CN(C)c1ccc(C(=O)N=c2sccn2C)cc1[N+](=O)[O-],.,-11%,42*,0%,18*,.
COc1ccc(NC(=S)NC(C)c2ccncc2)cc1OC (stereo not given),17%[46.1 µM],2%,7,19%,1,12%[46.1 µM]
COc1cccc(CNc2nnnn2C)c1,?,-2%,15,-20%,-2,29%
O=C(NC(=S)Nc1cccnc1Cl)c1ccc(Cl)cc1,8%[46.1 µM],6%,114*,36%,50*,?
FC(F)(F)c1cccc(NC(=S)Nc2cccc(NC(=S)Nc3cccc(C(F)(F)F)c3)n2)c1,?,10µM*,44*,-21%,24*,?
CN1CCN(c2ncnc3c2cnn3-c2cccc(Cl)c2)CC1,.,.,.,-2%,.,?
CCn1cc(S(=O)(=O)NCCc2ccc(F)cc2)cn1,6%[46.1 µM],5%,-14,36%,11,-11%[46.1 µM]
C=CCOc1ccc(C[C@H](N)C(=O)NC[C@H]2O[C@@H](n3cnc4c(N)ncnc43)[C@H](O)[C@@H]2O)cc1,.,0%,.,-15%,.,.
CN1C(=O)c2ccc(NC(=O)c3ccc(N4CCCCC4)c([N+](=O)[O-])c3)cc2C1=O,11%,9%,-1,18µM*,-2,-8%
COc1ccc(-c2noc(CN(C(=O)c3ccoc3C)C(C)C)n2)cc1,?,-11%,-14,-6%,-1,?
Cc1cc(NC(=O)c2ccccc2F)ncc1NC(=O)c1cccs1,.,-18%,54,41%,21*,.
O=C(Nc1ccccc1OCc1ccccc1)c1ccccc1Br,.,11µM*,14,-9%,2,.
COc1ccc(CC(=O)Nc2cc(Cl)ccc2O)cc1,-7%,3%,8,.,11*,25%
COc1ccc(C(=O)COC(=O)CCCn2c(=O)oc3ccccc32)cc1,0%,-2%,-11,-18%,1,7%
COC(=O)/C=C1/N/C(=N\c2nc(C)cc(C)n2)N(c2cccc(C)c2)C1=O,-2%,5%,-12,28µM*,5,?
COc1ccc(NS(=O)(=O)c2cc(OC)ccc2NC(=O)c2cc(C)oc2C)cc1,?,4.5µM*,15,0%,-1,-24%
CN(C)c1ccc(/C=C(/C#N)C(=O)Nc2nc3c(s2)CCN(Cc2ccccc2)C3)cc1,7%,?,.,?,.,13%
